We go through 42 sequences from PMC7819943, “Rice protein-binding microarrays: a tool to detect cis-acting elements near promoter regions in rice”.

The full ranking holds about 39,000 sequences; the median of “fluorescence intensity (a.u.)” is about 4,300, and the highest 2% start at about 39,000. The list comes from a sample in which the highest values are over-represented; it also holds similar and randomly drawn sequences.

For the test, the target named is T1, OsSMF1 (Oryza sativa, UniProt Q6ZLB0 1-436).
T1 sequence: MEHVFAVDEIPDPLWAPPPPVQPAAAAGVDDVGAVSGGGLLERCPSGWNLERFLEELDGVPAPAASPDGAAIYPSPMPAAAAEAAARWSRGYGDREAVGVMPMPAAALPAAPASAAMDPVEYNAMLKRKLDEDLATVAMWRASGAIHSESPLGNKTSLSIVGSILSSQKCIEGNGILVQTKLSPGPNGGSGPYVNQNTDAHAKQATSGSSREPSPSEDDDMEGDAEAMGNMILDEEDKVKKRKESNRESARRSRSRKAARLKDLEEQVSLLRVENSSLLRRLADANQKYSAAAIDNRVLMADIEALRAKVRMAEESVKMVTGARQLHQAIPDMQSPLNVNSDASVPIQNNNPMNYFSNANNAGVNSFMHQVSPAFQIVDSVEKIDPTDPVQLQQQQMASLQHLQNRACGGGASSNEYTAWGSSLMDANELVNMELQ
Description: protein-binding microarray (RPBM); PBS, 2% BSA, 51.3 ng/ul salmon testes DNA, 50 uM zinc acetate, 200 nM TF, 25 C, 1 h; high values mean tight binding. The settings on record: protein: recombinant; tags: N-terminal polyhistidine and DsRed monomer fusion (pET32a); chain copies: 2; label: CyDye5-dUTP incorporated in the synthesized complementary strand; 3' TTTTT single-stranded linker to array surface; dsDNA, one strand shown. In a few lines: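 Ni–NTA purification followed expression in E. coli BL21-CodonPlus of transcription factors fused N-terminally to a polyhistidine tag and DsRed. At 200 nM in PBS with 2% BSA, salmon testes DNA and 50 µM zinc acetate, the protein was incubated for 1 h at 25 °C with a custom Agilent array that had been primer-extended with Cy5-dUTP and blocked with 2% BSA. After washing, the array was read on an Axon 4000B scanner. The binding signal is per-feature fluorescence intensity in arbitrary units.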
In the case of “ACAGGTGCACGCACACGTGCCGCATCAACCAGACAGCCACCGGAGTCACCTAGTGCAG”, the binding signal was 3360 fluorescence intensity (a.u.).

For the sequence “AGCTATCATGTAAGCGTCACGTCAATGCGATGCAGGGGCGCGGAGTCACCTAGTGCAG”, the binding signal was 4630 fluorescence intensity (a.u.). Take “CATTCTCCTTCTCTCTCGTACGGCTAGAGGTTGAAGACGACGGAGTCACCTAGTGCAG”: the binding signal was 3760 fluorescence intensity (a.u.). On to “CCAAACCCCACGCACGCCGCGTCGCCGCCTCCTCCTCTCCCGGAGTCACCTAGTGCAG”, for which the binding signal was 3670 fluorescence intensity (a.u.). With “CAGAGGCAAACGTACGTGGAGGCAGGAGGAGTGGTCACCGCGGAGTCACCTAGTGCAG”, the binding signal is 4440 fluorescence intensity (a.u.). Turning to “TGACAGGTTGATGTGATGGAAAAGGACTGAAGGTTGGATCCGGAGTCACCTAGTGCAG”, the binding signal is 42400 fluorescence intensity (a.u.).

Consider “CATAGTTGACTTCCAAGGCAAGACAGATGAGATATGCATTCGGAGTCACCTAGTGCAG”, for which the binding signal was 45500 fluorescence intensity (a.u.). With “AACCAGCCACGTAGGCGCCACGTCAGCCAAAACTGCTATCCGGAGTCACCTAGTGCAG”, the binding signal is 35900 fluorescence intensity (a.u.). Consider “TCCACCCCACGTCCTCCTCCTCCCCAGCAGTCCCACCCGCCGGAGTCACCTAGTGCAG”, for which the binding signal was 3570 fluorescence intensity (a.u.).

Regarding “CCGGAGCCAGTAGTAGCGTTGAGTCGTTGTCGCGAGATGGCGGAGTCACCTAGTGCAG”, the binding signal is 3260 fluorescence intensity (a.u.). As to “AGCCAGCCCAAAAGCCACGCCGTCCACTCCATCTCCGCCTCGGAGTCACCTAGTGCAG”, the binding signal was 48000 fluorescence intensity (a.u.). To “AACTTTGTTGTTGATGACGTTTTCAGTTGAAGTCGTTCACCGGAGTCACCTAGTGCAG” belongs 7120 fluorescence intensity (a.u.). “ACGTTCCACTCGCGCGCCTCCACGTCAGCACCCACTGTGGCGGAGTCACCTAGTGCAG”: the binding signal was 42300 fluorescence intensity (a.u.).

For the sequence “ATTGGATGCTGAATTGATGAGTACATACGTATACGTATACCGGAGTCACCTAGTGCAG”, the binding signal was 4160 fluorescence intensity (a.u.). Turning to “AATGCCAAGTGGCAGCCTATGAGCGTTTGTAGCATGCCATCGGAGTCACCTAGTGCAG”, the binding signal is 41200 fluorescence intensity (a.u.). As to “ATTTTCATGCTTAGATGTAGTAACTACACCAACATTACATCGGAGTCACCTAGTGCAG”, the binding signal was 3310 fluorescence intensity (a.u.). With “CCACCGGAAACAGGGAAGAAGAGGGGTCGAGAAAGGGGAGCGGAGTCACCTAGTGCAG”, the binding signal was 4020 fluorescence intensity (a.u.). For the sequence “ACCAACGGCCCGAGTCCGACACACGTCTCACGCACGAGCACGGAGTCACCTAGTGCAG”, the binding signal was 3910 fluorescence intensity (a.u.). Turning to “ACCGACGCGGACAGCCACAGTCCAGTCACACACCACACCACGGAGTCACCTAGTGCAG”, the binding signal was 5320 fluorescence intensity (a.u.). Take “TGGTGGTGGAAATTTTGGAAATCGTGAGGGCTACACATACCGGAGTCACCTAGTGCAG”: the binding signal is 3550 fluorescence intensity (a.u.). With “GCGGCTCGCCGTCATATGCGACGTGGCATGCACGACGCCGCGGAGTCACCTAGTGCAG”, the binding signal was 14300 fluorescence intensity (a.u.). To “ACCAGGTGGCTACAGCTGGCTAAATACCCAGTCACTACCACGGAGTCACCTAGTGCAG” belongs 3680 fluorescence intensity (a.u.); to “TATGAACACATATGTAGCATACGCTTAAATAGACGAAGACCGGAGTCACCTAGTGCAG”, 40500 fluorescence intensity (a.u.).

Take “GACATCTGGAGGCGTCATGCAAGATGTCACATCCATAGAACGGAGTCACCTAGTGCAG”: the binding signal is 3940 fluorescence intensity (a.u.). For the sequence “TTGGAATGCTGAAATTATTAGGGGACTATTCAAATTGATGCGGAGTCACCTAGTGCAG”, the binding signal was 39200 fluorescence intensity (a.u.). With “CCTCTCGTGGCATCGCATCGCATCGTGTCCTCTGCGACTGCGGAGTCACCTAGTGCAG”, the binding signal is 3630 fluorescence intensity (a.u.).

As for “GCGAGCTCCTGGAGGCGGCGAGGGCGCCGGAGTTCGCGGGCGGAGTCACCTAGTGCAG”, the binding signal is 37200 fluorescence intensity (a.u.).

As to “GGCATGGGTATGGGTCATCACTACCCATGCCCGCTTTGCCCGGAGTCACCTAGTGCAG”, the binding signal was 4410 fluorescence intensity (a.u.). Turning to “GAGTCCGGCGTGATGCCGTGATGACGCCGCAACGCGGCATCGGAGTCACCTAGTGCAG”, the binding signal was 9060 fluorescence intensity (a.u.). Turning to “TGGGGCCGTGAGGCCACGTGCCCGGCATGCCACGGTGGAGCGGAGTCACCTAGTGCAG”, the binding signal is 10000 fluorescence intensity (a.u.). To “TCAATAATGTGTGCGTGACCTGGGCAAGTGGCGGTAGCAACGGAGTCACCTAGTGCAG” belongs 3540 fluorescence intensity (a.u.); to “GCTTTGGGCTATAATTGGGCCATTTGTCGTCAGCTCTTGGCGGAGTCACCTAGTGCAG”, 3230 fluorescence intensity (a.u.). For the sequence “CCATAATCACACTTCAATAGTAGTACTACCACAATTGCATCGGAGTCACCTAGTGCAG”, the binding signal is 45100 fluorescence intensity (a.u.). For the sequence “CTCTTCATTTGTTAATTTAATTTGATTAATTCAGTGCTTCCGGAGTCACCTAGTGCAG”, the binding signal is 64900 fluorescence intensity (a.u.). The result for “AAGTGCCTACCAAGCCAGCATCGTGTCATAGCCGGAGCATCGGAGTCACCTAGTGCAG” reads 3730 fluorescence intensity (a.u.); that for “CACGCCAACTAGGATGGATAGATGGGCCACATGTATTCCACGGAGTCACCTAGTGCAG”, 3530 fluorescence intensity (a.u.); that for “CAACCTTTATCTGAAGTGGCAGGCACGTGGATTAGCAATACGGAGTCACCTAGTGCAG”, 5790 fluorescence intensity (a.u.).

With “CCAACCATGCTTCGCAGTTGTCACAGAACGTCAACAGTGCCGGAGTCACCTAGTGCAG”, the binding signal is 3460 fluorescence intensity (a.u.).

Take “CGTGCCGACGCGTGCCTCGCCAACGTGTCGCAACGCCTCACGGAGTCACCTAGTGCAG”: the binding signal was 8980 fluorescence intensity (a.u.). To “CCAACTTTTCCATCACATCGTTCCAATTTCAACCAAACTTCGGAGTCACCTAGTGCAG” belongs 21900 fluorescence intensity (a.u.).

“TCATCATCATCATCATTATTAAAGTAAATTTCAGAAAACTCGGAGTCACCTAGTGCAG”: the binding signal is 21600 fluorescence intensity (a.u.). Consider “ACACTAGTAACAAAACTTGGCAATTTGGCATTTGGCATTTCGGAGTCACCTAGTGCAG”, for which the binding signal is 3300 fluorescence intensity (a.u.).
